LDHA block: blocks human lactate dehydrogenase A | actives 0.15% (n = 480,000) | activity change, % (values are at about 110 or 230 µM) | P00338 | AID 1347041 | purified LDHA, NADH/diaphorase-resazurin fluorescence; active compounds read low; in the data active = activity change below about -30%;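 also: plate controls were DMSO wells for no effect and wells without enzyme for full effect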
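Remaining NADH was detected by diaphorase (0.133 mg/mL) converting 37 µM resazurin to fluorescent resorufin, read at 0 and 20 minutes. The preceding 5-minute room-temperature reaction used 2 nM LDHA, 0.2 mM sodium pyruvate and 0.06 mM NADH at pH 7.4.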
TRHR enhancer: allosterically enhances the human TRH receptor | TRHR cells, fluo-8 calcium fluorescence, EC20 TRH enhancement | enhancement, % at 2 µM | actives 0.66% (n = 360,000) | AID 493056; in the data active = enhancement above about 30%; also: 0% is about no effect
Target sequence (P34981 whole entry, looked up): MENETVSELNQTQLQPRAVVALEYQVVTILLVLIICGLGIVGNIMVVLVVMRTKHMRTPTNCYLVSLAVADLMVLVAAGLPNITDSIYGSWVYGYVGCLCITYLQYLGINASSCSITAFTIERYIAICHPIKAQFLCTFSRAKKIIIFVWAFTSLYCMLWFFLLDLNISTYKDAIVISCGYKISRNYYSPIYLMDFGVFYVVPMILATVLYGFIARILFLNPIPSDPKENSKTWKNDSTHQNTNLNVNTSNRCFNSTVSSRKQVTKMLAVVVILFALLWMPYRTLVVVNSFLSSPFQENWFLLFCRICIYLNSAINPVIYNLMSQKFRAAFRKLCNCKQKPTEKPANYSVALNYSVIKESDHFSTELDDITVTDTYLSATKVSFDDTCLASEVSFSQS
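TRHR-expressing cells loaded with fluo-8 calcium dye were read kinetically (ex 480/em 530) during compound addition, then stimulated with an EC20 of TRH (10 nM final). Enhancement of the Gq-mediated intracellular calcium response was scored.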
D1 agonist: human D1 receptor agonism; actives 1% (n = 360,000); AID 504660; activation, % at 2 µM; HEK293 T-REx D1 cells, calcium flux, agonist mode; also: 0% is about no effect
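Agonism was scored from calcium flux recorded over 180 s (1 read/s) after pintool compound addition, following a 10-cycle baseline. Cells were inducible force-coupled HEK293 TREx D1, plated overnight at 30 C and loaded with no-wash calcium dye.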
TRHR ag: TRH receptor (human) agonism; P34981; TRHR cells, calcium flux fluo-8, FDSS agonist mode; activation, % at 2 µM; actives 0.18% (n = 360,000); AID 493084; also: 0% is about no effect
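Fluo-8-loaded TRHR cells; 10 s baseline, compound added, kinetic Ca2+ fluorescence read 1/s, agonist mode.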
D1 antagonist: antagonists of human D1 dopamine receptor; HEK293 TREx D1 cells, calcium flux, dopamine EC80; active compounds read low; P21728; AID 504652; activity change, negative = inhibition, % at 10 µM; actives 3.2% (n = 360,000); in the data active = activity change below about -30%; also: % is scaled to controls: 0 for no effect and ±100 for the full control effect
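Kinetic fluorescence of a calcium dye serves as the read-out. D1-expressing Hek293 Trex cells, induced overnight at 30 C, are exposed to compound for 180 s before an EC80 dopamine addition, then read 180 s further.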
D1 PAM: potentiators of human D1 dopamine receptor; potentiation, % at 10 µM; actives 0.036% (n = 360,000); HEK293 TREx D1 cells, calcium flux, dopamine EC20 potentiation; AID 504651; in the data active = potentiation above about 30%; also: 0% is about no effect
Starred values were filed as active, the others as inactive; . = not tested or not shown. The list is not random: actives were taken first. Their share in the collection is about 3.6%. Rule as the data show it, unless noted: active = activation above about 30%; inactive = the rest.

SMILES | LDHA block | TRHR enhancer | D1 agonist | TRHR ag | D1 antagonist | D1 PAM
Cc1ccc([N+](=O)[O-])cc1NC(=O)CN(c1ccccc1)S(=O)(=O)N(C)C | -5.4 | -8.2 | -0.6 | 0.3 | -10.2 | -3.1
NC1=NC2(CCN(Cc3ccccc3)CC2)n2c(nc3ccccc32)N1 | -3.9 | 3.4 | 0.8 | 0.6 | -43.2* | -10.2
C#CCN1CCC(C(=O)N2CCN(c3cccc(C(F)(F)F)c3)CC2)CC1 | 6.8 | . | . | . | . | .
COc1ccc(S(=O)(=O)n2nc(-n3c(C)ccc3C)c3c(F)cccc32)cc1OC | 4.8 | 0.7 | 9.2 | -0.9 | -34.0* | -10.8
CCOc1ncccc1C(=O)NNC(=O)c1cccc(S(=O)(=O)Nc2ccc(OC)cc2)c1 | 0.1 | -5.1 | 2.6 | 0.3 | -46.5* | -13.7
Cc1ccc(C(=O)N(CC(=O)NC2CCCC2)c2ccc3c(c2)OCCO3)s1 | -4.3 | -6.2 | -0.2 | -0.7 | -54.5* | -7.5
CCOc1ccc(NS(=O)(=O)c2ccc(C(=O)NCc3ccccn3)cc2)cc1 | -1.2 | -1.5 | 33.1* | 4.5 | 7.5 | -18.6
COc1ccccc1C(C)NS(=O)(=O)c1cccs1 (stereo not drawn) | . | -7.4 | 0.1 | -0.1 | -8.9 | -2.6
CC(=O)Nc1cccc(NC(=O)Nc2cccc(F)c2)c1 | -0.3 | 1.6 | 2.9 | 0.7 | -7.7 | 1.6
COc1ccc(/C(C)=N/N=C2/NC(=O)CC(C(=O)O)S2)cc1F (stereo not drawn) | -2.4 | -15.6 | 1.0 | 0.2 | -31.4* | -11.2
Cc1nnc(NC(=O)CSc2nc(N)c(NC(=O)c3cccs3)c(=O)[nH]2)s1 | 1.3 | -0.3 | 16.3 | 0.4 | -5.5 | -19.6
O=C(CN1C(=O)C2CCCCC2C1=O)Nc1nc(-c2ccc(F)cc2)cs1 (stereo not drawn) | -2.1 | 6.4 | 2.1 | -0.1 | -2.6 | -4.8
Cc1ccc(C)c(N2CCN(C(=S)NC3CCCCC3)CC2)c1 | 0.0 | 0.8 | 0.3 | 0.0 | 0.9 | -7.3
CC1(C)C(C=C(Cl)Cl)C1C(=O)Nc1ccccc1C(=O)O (stereo not drawn) | 6.0 | . | . | . | . | .
O=C(NCCN1CCOCC1)c1ccc(/C=C2\Sc3ccccc3N(Cc3ccccc3F)C2=O)cc1 | 0.9 | 1.7 | 8.2 | 0.3 | -11.6 | -0.5
CCN(C(=O)COC(=O)c1ccccc1SCC(=O)NC1CCCCCCC1)C1CCS(=O)(=O)C1 (stereo not drawn) | -7.3 | 7.6 | 0.2 | 0.7 | 13.3 | -1.1
Cc1cc(F)ccc1NC(=O)c1ncoc1-c1cccc(Cl)c1 | -9.8 | . | . | . | . | .
CC[N+](CC)(CC)CC(=O)Nc1ccc(SC(F)F)cc1 | -13.0 | 0.1 | 0.4 | -1.3 | 9.2 | 0.2
COc1cc(NC(=O)Nc2ccccc2OC)c(OC)cc1NC(=O)CN1CCCCC1 | 7.5 | 3.8 | 1.3 | -0.6 | -32.3* | -12.1
CCC(C)(C)C1CCC(NC(=O)C(=O)Nc2ccccc2F)CC1 (stereo not drawn) | -3.5 | . | . | . | . | .
CCOc1ccc(C=Nc2ccc(N(C)C)cc2)cc1 | 26.5 | . | . | . | . | .
Clc1cccc(Cl)c1CSc1nnc(-c2sccc2-n2cccc2)o1 | -4.8 | 11.8 | 50.3* | -0.4 | -1.6 | -0.6
CC(C)(C)c1ccc(-c2n[nH]c(=S)n2Cc2ccccc2)cc1 | -6.6 | 0.0 | 91.5* | -1.5 | 1.4 | -0.7
Cc1nc2cccnc2n1C1CCN(S(=O)(=O)c2ccc(C(C)C)cc2)CC1 | -1.3 | 0.7 | 38.6* | -1.4 | 0.1 | 0.0
CC(NCc1ccc(C#N)cc1)c1ccc(F)cc1F (stereo not drawn) | -0.7 | . | . | . | . | .
SMILES | LDHA block | TRHR enhancer | D1 agonist | TRHR ag | D1 antagonist | D1 PAM
Cc1ccc(/C=C2/NC(=O)N(Cc3ccccc3F)C2=O)s1 | -6.9 | -1.4 | 43.5* | 13.6 | 8.9 | -4.4
Cc1cc2c(c(SCC(N)=O)n1)C(=O)OC2 | -6.4 | 28.8 | 4.1 | 0.0 | -6.1 | -3.5
O=C(Oc1ccccc1)c1ccc(COC(=O)c2cnccn2)cc1 | -4.7 | -8.0 | 7.4 | -0.8 | -14.3 | -7.6
COC(=O)c1ccc(NC(=O)Nc2nnc(N(C)C3CCCCC3)s2)cc1 | -11.4 | -1.0 | -0.7 | -0.4 | -54.7* | 2.6
Cc1ccc(NC(=S)N2CCCC(c3nc4ccc(C)cc4[nH]3)C2)c(C)c1 (stereo not drawn) | -11.8 | -2.7 | -1.5 | -0.7 | -31.3* | -4.3
CC(=O)Nc1ccc(SC[C@H](Cc2ccccc2)N2CCN(CCc3ccccc3)CCC2=O)cc1 | -3.1 | -2.2 | 6.9 | -0.2 | -33.2* | -4.8
COc1ccc(C(=O)Nc2ccc(C(=O)Nc3cccc(C)c3)cc2)cc1 | 3.8 | -0.1 | 2.3 | 0.3 | -30.6* | -4.7
Cc1[nH]n(-c2ccccc2)c(=O)c1N=Nc1ccc(C(=O)O)cc1 | -7.8 | -3.9 | 1.5 | -0.6 | 4.8 | -2.4
Cc1cc(=O)[nH]c2c(C)cc(S(=O)(=O)NCc3ccccc3)cc12 | -6.4 | -6.4 | 3.4 | 1.1 | -39.3* | -2.6
CCCn1c2c(c(=N)c3c1CCC3)CCC2 | -12.5 | 2.0 | 0.5 | -0.8 | -3.3 | -0.7
CC(C)c1onc(C(=O)NCc2ccccn2)c1[N+](=O)[O-] | 3.5 | 30.6* | 0.5 | 0.5 | -6.1 | 0.1
O=C(NC(Nc1nc2ccc([N+](=O)[O-])cc2s1)(C(F)(F)F)C(F)(F)F)c1ccccc1Cl | -3.8 | -4.8 | 24.7 | 7.7 | -36.0* | -2.1
OC(Cn1cnnc1)c1ccccc1 (stereo not drawn) | -37.4* | 13.4 | 4.1 | -0.3 | 0.3 | 6.1
COc1ccc(C)cc1Nc1n[n+](-c2ccccc2)c(-c2ccc(OC)c(OC)c2OC)s1 | -1.3 | -5.8 | 1.1 | -0.7 | -37.4* | -18.2
CC12CCC(=O)N1C(C(=O)NNC(=O)c1ccccc1Cl)CS2 (stereo not drawn) | -8.1 | 4.4 | 1.1 | 0.4 | -52.4* | -6.0
CCOc1ccc(N(Cc2cc3ccccc3[nH]c2=O)C(=O)C(C)(C)C)cc1 | 4.1 | . | . | . | . | .
COc1cccc(-n2c(C)nnc2SCC(=O)Nc2ccccc2N2CCOCC2)c1 | -6.5 | -8.5 | 1.4 | -0.2 | -20.1 | -0.8
O=c1[nH]nc(-c2ccco2)c2c1Nc1nnnn1C2c1ccc(Cl)cc1Cl (stereo not drawn) | -18.1 | . | . | . | . | .
CCN(CC)c1ccc2cc(-c3nc4ccccc4[nH]3)c(=O)oc2c1 | 3.1 | -23.1 | 546.7* | 206.8* | -77.1* | -10.3
O=C(CCSc1ccc(Cl)cc1)Oc1ccc2ccc(=O)oc2c1 | 9.8 | . | . | . | . | .
COC(=O)c1onc(-c2ccccc2)c1C(=O)OC | -6.4 | 3.8 | 2.9 | 0.0 | -36.2* | -1.4
Cc1cc(/C=C2/C(=O)NN(c3ccccc3)C2=O)c(C)n1-c1cccc(O)c1 | -1.5 | -2.8 | 0.1 | -0.6 | -12.5 | -2.1
CCOc1ccc(S(=O)(=O)NCCC(=O)NCC(c2ccc(OC)cc2)N2CCCCC2)cc1 (stereo not drawn) | -7.1 | 12.2 | 2.0 | -0.2 | 2.7 | -1.9
COc1ccc(-c2nc(Cn3nnc(C(=O)NCc4ccc(Cl)cc4)c3N)c(C)o2)c(OC)c1 | -9.1 | . | . | . | . | .
CCOC(=O)Cc1nnc(NC(=O)c2ncn[nH]2)s1 | 0.5 | -0.4 | 6.1 | 0.5 | 21.2 | -2.4
CCOC(=O)Cn1c(=O)n(CC2CCCO2)c2nc(-c3ccc(C(C)C)cc3)nc(C(N)=O)c21 (stereo not drawn) | -4.9 | 9.0 | 2.1 | 0.4 | 7.5 | -1.1
